# Shn3 inh set2: inhibitors of Schnurri-3 3'UTR reporter in osteoblasts; inhibition, % at 12.5 µM; 360,000 compounds, 0.52% hits; Clone20 osteoblast Shn3 3'UTR firefly luciferase, 24 h;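 active = mean inhibition of at least 75% with every replicate also reaching 75%; inconclusive = mean inhibition at least 75% but some replicate below; inactive = mean inhibition below 75%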;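 also: 0% = median of neutral control wells and 100% = pilot-screen positive control compound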
# 697 NFkB inh: inhibitors of the PMA/ionomycin-induced NF-kB reporter in 697 B cells | 697 B-cell NF-kB luciferase reporter, 16 h | inhibition, % at 4 µM | 330,000 compounds, 0.33% hits | AID 435022; in the data active = inhibition above about 35%
# Gli-Sufu block: Gli-Sufu pathway antagonism | AID 588413 | Sufu-KO-LIGHT fibroblasts, Gli luciferase reporter luminescence | 340,000 compounds, 0.74% hits | inhibition, % at 5 µM;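 active = inhibition above about 55%, limit read from the data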;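 also: 0% = DMSO-treated cells and 100% = wells with medium but no cells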
# Mdm2-MdmX inh: disrupts the human Mdm2-MdmX interaction. inhibition, % at 8 µM. O15151+Q00987. 330,000 compounds, 3% hits. SaOS-2 split-luciferase Mdm2/MdmX complementation, luminescence. AID 485346;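 active = inhibition of at least 50% at 8 µM in the primary screen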
# Target sequence (O15151 whole entry, looked up): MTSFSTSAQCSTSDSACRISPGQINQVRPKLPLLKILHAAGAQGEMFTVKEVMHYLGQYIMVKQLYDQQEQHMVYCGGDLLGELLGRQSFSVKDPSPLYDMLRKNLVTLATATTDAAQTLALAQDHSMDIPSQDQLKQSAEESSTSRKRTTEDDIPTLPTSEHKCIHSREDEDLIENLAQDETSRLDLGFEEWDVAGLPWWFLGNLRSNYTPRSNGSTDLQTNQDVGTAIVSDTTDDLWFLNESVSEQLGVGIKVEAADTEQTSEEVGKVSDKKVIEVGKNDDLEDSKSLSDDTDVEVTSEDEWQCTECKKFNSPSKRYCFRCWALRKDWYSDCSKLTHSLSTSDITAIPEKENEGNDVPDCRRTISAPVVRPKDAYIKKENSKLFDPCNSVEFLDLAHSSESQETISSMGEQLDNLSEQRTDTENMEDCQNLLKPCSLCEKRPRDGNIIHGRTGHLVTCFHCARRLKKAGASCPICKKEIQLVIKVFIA
# Target sequence (Q00987 whole entry, looked up): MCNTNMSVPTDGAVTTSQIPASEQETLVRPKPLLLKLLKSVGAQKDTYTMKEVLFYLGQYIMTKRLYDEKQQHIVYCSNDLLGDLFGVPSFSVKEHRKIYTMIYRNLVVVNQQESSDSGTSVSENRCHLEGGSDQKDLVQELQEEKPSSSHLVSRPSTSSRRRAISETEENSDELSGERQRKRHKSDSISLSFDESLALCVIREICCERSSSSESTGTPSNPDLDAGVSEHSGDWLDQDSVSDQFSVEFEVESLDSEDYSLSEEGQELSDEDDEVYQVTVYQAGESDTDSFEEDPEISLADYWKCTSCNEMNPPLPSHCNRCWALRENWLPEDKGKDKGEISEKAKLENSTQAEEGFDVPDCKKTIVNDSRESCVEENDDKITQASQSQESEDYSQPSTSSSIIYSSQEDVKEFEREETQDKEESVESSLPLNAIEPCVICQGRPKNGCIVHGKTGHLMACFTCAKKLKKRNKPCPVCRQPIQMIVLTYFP
# Jurkat NFkB inh: inhibitors of the PMA/ionomycin-induced NF-kB reporter in Jurkat cells. inhibition, % at 4 µM. 330,000 compounds, 0.53% hits. PMA/ionomycin-induced NF-kB luciferase reporter, luminescence. AID 435003; in the data active = inhibition above about 50%
# Jurkat NFkB conf: lowers PMA/ionomycin-induced NF-kB signal in Jurkat cells | Jurkat NF-kB luciferase, 16 h | inhibition, % at 4 µM | 2,700 compounds, 27% hits | AID 435020 | shares compounds with Jurkat NFkB inh;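 active = inhibition reaching about 45% at 4 µM in either replicate, limit read from the data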;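 also: plate controls were PMA/ionomycin stimulated DMSO wells for no effect and unstimulated DMSO wells for full effect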
# 697 NFkB conf: lowers PMA/ionomycin-induced NF-kB signal in 697 B cells. shares compounds with 697 NFkB inh. inhibition, % at 4 µM. 2,000 compounds, 35% hits. AID 449746. 697 B-cell NF-kB luciferase, 16 h; in the data active = inhibition mostly above about 28%, no sharp cut-off; inactive = mostly below about 22%
# Mdm2 MdmX conf: confirmation of human Mdm2/MdmX interaction inhibitors; shares compounds with Mdm2-MdmX inh; Mdm2-MdmX binding, luminescent assay; inhibition, % at 8 µM; 10,000 compounds, 55% hits; AID 489028; in the data active = inhibition above about 40%
# FLuc counter: inhibits full-length luciferase, flagging false Mdm2/MdmX hits | shares compounds with Mdm2-MdmX inh | SaOS-2 full-length luciferase counterscreen, luminescence | inhibition, % at 8 µM | 6,200 compounds, 77% hits | AID 504607;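 active = mean inhibition at 8 µM reaching about 37%, which flags the compound as non-specific, limit read from the data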;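 also: p53-null SaOS-2 cells with luciferase driven by a doxycycline-inducible promoter; compound on cells about two nights before reading with doxycycline added after day one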
# Starred values were filed as active, the others as inactive; i = inactive; ? = inconclusive; nt = no result shown. This is a sample that favours compounds with a hit; in the whole collection about 3.8% have one here.
SMILES,Shn3 inh set2,697 NFkB inh,Gli-Sufu block,Mdm2-MdmX inh,Jurkat NFkB inh,Jurkat NFkB conf,Mdm2 MdmX conf,FLuc counter,others
COc1ccc(NC(=O)Cn2nnc(-c3ccccc3NS(=O)(=O)c3ccc(OC)cc3)n2)cc1,25.6,-54.1,6.6,67.0*,71.6*,64.4*,54.8*,83.4*,
Cc1ccc(CNc2ccc3c(c2)ncn3C(C)(C)C)cc1,-44.6,-160.5,-80.3,-203.7,-161.4,-21.8,nt,nt,
COc1ccc(-c2cn3c4c(sc3n2)CCCC4)cc1,5.2,-292.2,-122.6,-84.8,-191.0,-130.4,nt,nt,697 NFkB conf=-346.5
CSc1ccc(C2Nc3cccc4cccc(c34)N2)cc1,21.4,-265.9,8.6,18.7,30.2,nt,nt,nt,697 NFkB conf=-70.6
CCOC(=O)C1CCCc2c1[nH]c1ccc(Cl)cc21 (centres undefined),11.3,-426.6,5.0,16.2,-26.7,nt,nt,nt,697 NFkB conf=-14.9
O=C1C=CCC(/C=C/c2ccccc2)O1 (centres undefined),nt,-165.2,21.6,60.7*,100.1*,95.9*,47.6*,12.1,
O=C(/C=C\Nc1ccccc1Br)c1ccc2c(c1)OCO2,34.1,-355.7,-119.7,-135.4,-168.7,-40.2,nt,nt,697 NFkB conf=-213.1
CCC(=NCCc1c(C)[nH]c2ccc(OC(F)(F)F)cc12)C1=C(O)CC(c2ccccc2)CC1=O (centres undefined),32.8,-28.3,4.2,65.7*,67.0*,16.5,64.0*,73.0*,
Cn1cc(S(=O)(=O)N2CCNCC2)cc1C(N)=O,-16.2,1.8,7.8,9.1,-6.9,nt,nt,nt,
O=C(CCN1C(=O)c2cccc([N+](=O)[O-])c2C1=O)NC1CCCCCC1,-18.3,20.5,-0.9,-2.7,-6.2,nt,nt,nt,
NC(N)=N/N=C/c1ccc(OS(=O)(=O)c2ccccc2)cc1,6.1,-17.0,32.8,57.2*,50.1*,4.6,36.0,81.8*,
Cc1ccnc(NC(=O)c2sc3ccccc3c2Cl)c1,8.6,-400.6,4.2,17.1,-152.8,-87.5,nt,nt,697 NFkB conf=-286.6
COc1ccc2c(c1OC)CN(C)CCc1cc3c(cc1C(O)C2)OCO3 (centres undefined),8.3,9.4,14.0,18.3,0.6,nt,nt,nt,
COc1ccc(C2=NOC(COc3ccc4c(C)cc(=O)oc4c3)C2)c(OC)c1 (centres undefined),6.8,-9.8,-9.8,56.0*,51.0*,35.2,56.4*,60.3*,
Cc1ccc(NC(=O)C2=C(c3ccccc3)S(=O)(=O)CCS2(=O)=O)cc1,95.9*,-78.8,22.6,95.2*,62.6*,34.1,94.8*,52.4*,
CSc1nc(C)cc(OCC(=O)N/N=C/c2ccccc2O)n1,51.7,-52.2,5.3,57.9*,52.2*,17.5,64.3*,39.3*,
COc1ccc2nc(NC(=O)c3ccccc3F)sc2c1,-38.5,-278.8,-105.1,-216.4,-153.7,-116.0,nt,nt,697 NFkB conf=-317.5
Nc1nc(CCl)nc(N(c2ccccc2)c2ccccc2)n1,16.3,33.6,3.8,93.9*,76.0*,19.4,94.7*,38.2*,
C=C(C)COc1ccc(-c2[nH]ncc2-c2ccc(OC)c(OC)c2)c(O)c1,53.1,-60.2,6.2,65.6*,63.7*,62.4*,59.8*,55.9*,
CN(C)c1ccc(-c2nn3c(-c4ccccc4Cl)nnc3s2)cc1,3.2,24.7,17.7,53.3*,75.1*,63.4*,65.5*,64.6*,
COc1ccccc1-c1nnc2sc(-c3ccc(N(C)C)cc3)nn12,28.2,-203.6,54.9,68.6*,78.0*,47.0,67.7*,93.7*,
O=C(NCCc1ccc(Cl)cc1)c1ccc2c(c1)OCCO2,-6.6,-222.7,-86.0,-85.7,-168.5,-132.8,nt,nt,
CC[n+]1c(/C=C/N(C)c2ccccc2)n(-c2ccccc2)c2ccc(-c3nc4ccccc4s3)cc21,97.9*,54.5*,90.7*,100.3*,97.6*,91.0*,94.5*,15.1,697 NFkB conf=83.0*
O=c1c(Cc2ccccc2)c(O)ccn1CCc1cnc[nH]1,3.2,12.8,11.9,15.6,3.4,nt,nt,nt,
CCCCCn1c(=O)[nH]c2cc(C(=O)N3CCN(Cc4ccc5c(c4)OCO5)CC3)ccc2c1=O,74.7,104.5*,57.4*,40.1,63.6*,77.2*,nt,nt,697 NFkB conf=84.8*
SMILES,Shn3 inh set2,697 NFkB inh,Gli-Sufu block,Mdm2-MdmX inh,Jurkat NFkB inh,Jurkat NFkB conf,Mdm2 MdmX conf,FLuc counter,others
CCOC(=O)c1cn[nH]c1NC(=S)Nc1ccc(Cl)cc1,-69.5,-449.1,-71.7,-27.4,-184.5,-108.6,nt,nt,697 NFkB conf=-267.8
CCC(=O)Nc1ccc(C(=O)Nc2cccc(C)n2)cc1,-72.3,-81.3,-80.1,-31.0,-71.3,nt,nt,nt,
COc1ccccc1-n1c(C)c(C(=O)O)c2cc(OC)c3ccccc3c21,-8.5,-15.1,-3.2,-34.4,-13.0,nt,nt,nt,
NC(=O)c1ccsc1NC(=O)c1ccc2c(c1)CCCC2,-31.7,-301.7,-142.3,-163.5,-182.8,-120.2,nt,nt,697 NFkB conf=-358.5
Cc1cccc(N2CCN(C(=O)c3cc(S(=O)(=O)N4CCCC4)cn3C)CC2)c1C,13.5,-47.1,16.5,55.3*,61.1*,19.5,58.5*,49.0*,
CC[C@]1(C(=O)OC)[C@H]2C(=O)N(Cc3ccccc3)C(=O)[C@H]2[C@H]2CN=C(SC)N21,-5.2,3.7,-2.2,-10.7,nt,nt,nt,nt,
O=[N+]([O-])c1ccc(N=Nc2ccc(O)cc2O)cc1,4.7,63.2*,-1.9,97.6*,58.8*,-12.1,56.3*,29.5,697 NFkB conf=-44.8
COC(=O)N/N=C/c1ccc([N+](=O)[O-])s1,6.6,10.9,-11.3,17.9,15.6,nt,nt,nt,
CCOC(=O)c1c(NC(=O)N/N=C/c2ccc(O)c(OC)c2)sc(C(C)=O)c1C,nt,-197.6,nt,68.2*,58.0*,32.7,23.5,nt,
O=C(Nc1ccc2c(c1)OCCO2)C(=O)c1c[nH]c2ccccc12,-64.0,-376.8,15.8,-66.2,-63.1,nt,nt,nt,697 NFkB conf=-465.9
Cc1ccccc1NC(=O)/C=C1\SC(=O)NC1=O,1.7,13.3,-2.2,7.3,-43.2,nt,nt,nt,
COc1ccc(OCc2cc(C(=O)NC3Cc4ccccc4C3)no2)c(Cl)c1,3.0,-22.7,-19.4,51.7*,54.8*,23.0,70.5*,71.7*,
CCN(CC)c1ccc2c(c1)OC(N)=C(C#N)C2c1cccnc1 (centres undefined),8.7,30.9,62.3*,66.0*,56.4*,6.1,59.7*,91.8*,
O=C(/C=C\Nc1cccc(F)c1)c1ccc2c(c1)OCO2,11.4,-411.0,-160.7,-26.7,-170.9,-141.6,nt,nt,697 NFkB conf=-228.4
CCOc1ccccc1C(=O)N1CCN(c2cccc(Cl)c2)CC1,1.4,-80.7,58.7*,73.8*,81.0*,41.5,62.8*,93.0*,
CCOc1ccc2nc(NC(=O)c3ccoc3C)sc2c1,25.0,-373.8,4.3,-215.2,-168.0,-106.4,nt,nt,697 NFkB conf=-322.4
CCS(=O)(=O)c1ncc(Cl)c(C(=O)Nc2ccc(S(=O)(=O)N(C)c3ccccc3)cc2)n1,99.5*,-112.8,26.9,98.1*,74.7*,49.4,99.9*,51.5*,
Cn1c(=N)n(CC(=O)c2ccccc2)c2ccccc21,15.3,-286.9,-61.8,-62.3,-37.4,nt,nt,nt,697 NFkB conf=-258.9
C=C(C)COc1ccc(-c2n[nH]c(C)c2-c2ccc(OC)c(OC)c2)c(O)c1,16.3,-13.2,-6.8,70.9*,66.9*,50.4*,53.6*,62.7*,
CCOc1ccc2nc(C)cc(Nc3cccc([N+](=O)[O-])c3)c2c1,8.4,7.3,45.3,100.4*,76.9*,33.8,99.6*,51.0*,
